Most compounds without a hit are left out; they make up all but 11% or so of the library.
G9a block: G9a (human) methyltransferase inhibition. Q96KQ7. G9a H3K9 monomethylation, AlphaScreen, 2 h. Potency, µM (titrated, usually from 102 µM), for inactives: at the highest dose activity, negative = inhibition, most hits filed as inhibitors. actives 8.8% (n = 350,000); note: potency is the fitted concentration of half-maximal effect; nearly all actives have a fitted effect of over 75% in size
Target sequence (Q96KQ7 913-1193 limits assumed): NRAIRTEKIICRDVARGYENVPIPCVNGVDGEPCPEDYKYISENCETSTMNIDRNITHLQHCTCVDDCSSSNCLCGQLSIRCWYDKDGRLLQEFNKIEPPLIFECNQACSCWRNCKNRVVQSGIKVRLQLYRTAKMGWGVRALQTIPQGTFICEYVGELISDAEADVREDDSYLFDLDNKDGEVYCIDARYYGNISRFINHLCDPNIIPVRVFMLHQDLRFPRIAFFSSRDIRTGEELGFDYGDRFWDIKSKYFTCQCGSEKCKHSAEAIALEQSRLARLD
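Chemiluminescent proximity detection of H3K9 monomethylation, read after 10 min bead incubation in the dark. Reaction: 20 nM G9a, 500 nM biotin-H3K9 peptide, 20 uM SAM cofactor, 2 h, room temperature, following 15 min enzyme-compound preincubation.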
FBPA coupling cs: coupling enzyme interference in Giardia aldolase counter-screen; coupling enzyme system counterscreen, AmpLite Red fluorescence; activity change, negative = inhibition, % at 58.2 µM, hits read low; actives 0.67% (n = 290,000); AID 2472; in the data active = activity change below about -30%
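Activity here indicates interference with the coupling reaction, not aldolase inhibition. Compounds at 57.5 uM final met coupling enzymes for 10 min at RT; substrate and AmpLite Red detection followed, with a 525/598 nm fluorescence read after 20 min.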
Tau FP inhib: tau fibrillization inhibition (FP). AID 1468. actives 0.39% (n = 280,000). K18 P301L tau heparin fibrillization, Alexa594 FP, 6 h. P10636. Potency, µM (series often up to 57.7 µM), for the others: at the highest dose activity, negative = inhibition, most hits filed as inhibitors; note: potency is the fitted concentration of half-maximal effect; nearly all actives have a fitted effect of over 55% in size
Target sequence (P10636 561-689 P618L limits assumed): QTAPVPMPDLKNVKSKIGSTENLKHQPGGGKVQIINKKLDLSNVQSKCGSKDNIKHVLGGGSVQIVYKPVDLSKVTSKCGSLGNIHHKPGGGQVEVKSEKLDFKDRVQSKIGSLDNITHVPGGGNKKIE
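Read-out: fluorescence polarization of Alexa 594-labeled tau (0.24 uM), 555 nm excitation, 632 nm emission. Mixtures held 15 uM unlabeled K18 P301L, compound and 20 uM heparin, pH 7 acetate buffer, incubated 6 hr at 37 C.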
Tau fluor counter: counter-screen for tau fibril formation inhibitors; tau K18 P301L Alexa594 fluorescence, heparin fibrillization; Potency, µM (series often up to 57.7 µM), without a hit: top-dose activity change, negative = decrease; actives 0.93% (n = 280,000); note: potency is the fitted concentration of half-maximal effect; nearly all actives have a fitted effect of over 55% in size
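Human tau K18 P301L (15 uM unlabeled, 0.24 uM Alexa 594-labeled) in 100 mM sodium acetate pH 7 with 20 uM heparin, 6 hr at 37 C. ThT 30 uM added, 1 hr ambient; Alexa 594 FP and total fluorescence read at 555/632 nm.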
Sfp inh: blocks B. subtilis Sfp PPTase activity. Biochemical Sfp PPTase activity, qHTS. Potency, µM, without a hit: largest response in the series, negative = inhibition, most hits filed as inhibitors. Q9F4F7. AID 1490. actives 3.5% (n = 310,000);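 note: the enzyme is Sfp with the accession as filed and its product quenches rhodamine fluorescence; potency is the fitted concentration of half-maximal effect; 0% = enzyme reaction without inhibitor and -100% = no enzyme wells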
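With Hepes-Na pH 7.6 buffer containing 10 mM MgCl2, Sfp (15 nM) modified BHQ-2-YbbR (12.5 uM) using rhodamine-CoA (5 uM). Two reads 30 minutes apart at 525/598 nm yielded each well's rate.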
Tau ThT inhib: blocks human tau fibril formation measured by thioflavin T; P10636; recombinant tau K18 P301L, heparin-induced fibrillization, ThT fluorescence; Potency, µM (top dose mostly 57.4 µM), without a hit: at the highest dose activity, negative = inhibition, actives largely listed as inhibitors; actives 2.1% (n = 270,000); AID 1460; note: potency is the fitted concentration of half-maximal effect; nearly all actives have a fitted effect of over 55% in size
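Fibril formation assay: tau K18 P301L at 15 uM with trace Alexa 594 label, heparin inducer 20 uM, pH 7 sodium acetate buffer, 37 C for 6 hr; endpoint ThT signal.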
An asterisk follows results filed as active; [ ] = dose if it differs, or a comment. Unless noted, calls come from the whole dose curve; as a rule, active = well fitted curve in the direction sought with a large enough effect; inconclusive = small, poorly fitted or top-dose-only effect, or another doubt; inactive = no such curve, though single readings can be large; an effect the other way counts as inactive or inconclusive. Unless noted, % is set by controls: 0 for no effect and ±100 for the full control effect.

c1ccc(Cc2c[nH]c3ccccc23)cc1 was read as FBPA coupling cs 0 and Sfp inh -1%.
For Cc1nn(Cc2ccc(C(=O)NC(C)(C)C)o2)c(C)c1Br the results were G9a block inconclusive, FBPA coupling cs 1, Tau FP inhib 9%, Tau fluor counter 4%, Sfp inh 56µM* and Tau ThT inhib -8%.
Screening O=C(C1=C(O)C(=O)N(c2ncccn2)C1c1cccc(Cl)c1)c1ccco1 (centres undefined) returned G9a block 18µM*, FBPA coupling cs -6, Tau FP inhib -5%, Tau fluor counter -8%, Sfp inh 56µM* and Tau ThT inhib inconclusive.
Screening COc1ccc(NC(=O)c2cc(C3CC3)on2)c(OC)c1 returned G9a block 45µM*, FBPA coupling cs 0, Tau FP inhib 4%, Tau fluor counter -6%, Sfp inh -4% and Tau ThT inhib -16%.
COc1cc(/C=C(\C#N)c2ccccn2)cc(OC)c1O was read as G9a block inconclusive, FBPA coupling cs -5, Tau FP inhib 9%, Tau fluor counter -11%, Sfp inh -22% and Tau ThT inhib inconclusive.
Screening CNC(=S)Nc1ccc(C)cc1 returned G9a block 14%, FBPA coupling cs 3, Tau FP inhib -8%, Tau fluor counter 3%, Sfp inh 4% and Tau ThT inhib 0%.
`COc1cccc(/C=N/NC(=O)c2ccc(COc3ccc(Cl)cc3Cl)o2)c1` gave G9a block 43%, FBPA coupling cs 2, Tau FP inhib -16%, Tau fluor counter -20%, Sfp inh 0.79µM* and Tau ThT inhib -22%.
`O=C1CN(C(=O)COc2ccccc2F)c2ccccc2N1` gave G9a block 50µM*, FBPA coupling cs 2, Tau FP inhib 0%, Tau fluor counter 0%, Sfp inh -12% and Tau ThT inhib -8%.
`CCc1nn2c(=O)cc(COC(=O)CNC(=O)COc3ccc(C)cc3)nc2s1` gave G9a block 11%[59 µM], Tau FP inhib 1%, Tau fluor counter 0% and Tau ThT inhib -4%.
`CCN(CC)S(=O)(=O)c1ccc(OC)c(NC(=O)/C=C/c2ccco2)c1` gave FBPA coupling cs 0, Tau FP inhib inconclusive, Tau fluor counter -16%, Sfp inh 25µM* and Tau ThT inhib inconclusive.
Cc1cc(-c2n[nH]c(=S)n2/N=C/c2ccc(Br)s2)n[nH]1 was read as G9a block inconclusive, FBPA coupling cs 9, Tau FP inhib 0%, Tau fluor counter -20%, Sfp inh -20% and Tau ThT inhib inconclusive.
O=S(=O)(c1ccccc1)c1nc(-c2ccco2)oc1SCc1ccc(F)cc1 was read as G9a block -25%[59 µM], Tau FP inhib inconclusive, Tau fluor counter inconclusive and Tau ThT inhib -1%.
For CCCn1c(C)nc2c(NC3CCCCC3)nc(C)nc21 the results were FBPA coupling cs -1, Tau FP inhib -9%, Tau fluor counter -11%, Sfp inh 13% and Tau ThT inhib -3%.
O=C(COC(=O)Cc1ccc(F)cc1)Nc1ccc2[nH]c(=O)[nH]c2c1 was read as G9a block 50µM*.
For Cn1cc(SCC(=O)Nc2ccc3c(c2)OCO3)c2ccccc21 the results were G9a block 25µM*, FBPA coupling cs -7, Tau FP inhib -7%, Tau fluor counter -27%, Sfp inh inconclusive and Tau ThT inhib inconclusive.
CCOC(=O)c1cccc(NC(=O)CCn2c(-c3ccc(F)cc3)cc(C(=O)OCC)c2C)c1 was read as G9a block inconclusive, Tau FP inhib inconclusive, Tau fluor counter inconclusive and Tau ThT inhib -12%.
CCOc1ccc(CNC(=O)c2cc3c(=O)n(C)c4ccccc4c3s2)cc1 was read as G9a block 7%[59 µM], Tau FP inhib -5%, Tau fluor counter -6% and Tau ThT inhib 3%.
`CNC(=O)c1c(NC(=O)/C=C/c2ccccc2)sc2c1CCC2` gave G9a block -12%[59 µM], Tau FP inhib -2%, Tau fluor counter inconclusive and Tau ThT inhib 14µM*.
`O=S(=O)(c1ccc(-c2csc(=Nc3ccc(F)cc3)n2CCCCCCO)cc1)N1CCCC1` gave G9a block 13µM*, Tau FP inhib 1%, Tau fluor counter inconclusive and Tau ThT inhib -23%.
Screening Cc1ccc(/C=C/C(=O)OCC(=O)N2CC(=O)Nc3ccccc32)o1 returned G9a block 50µM*, FBPA coupling cs -16, Tau FP inhib -3%, Tau fluor counter -3%, Sfp inh -8% and Tau ThT inhib -5%.
Screening COc1ccc(N2CCN(c3csc4ccccc4c3=O)CC2)cc1 returned G9a block inconclusive, Tau FP inhib -5%, Tau fluor counter inconclusive and Tau ThT inhib 11µM*.
For CCOC(=O)c1c(NC(=O)C2c3ccccc3Oc3ccccc32)sc(C)c1CC the results were G9a block 11%[59 µM], Tau FP inhib inconclusive, Tau fluor counter -16% and Tau ThT inhib -8%.
`CCOC(=O)c1ccc(NC(=O)CN(c2ccc(C)cc2)S(=O)(=O)c2c(C)noc2C)cc1` gave G9a block 6%[59 µM], Tau FP inhib inconclusive, Tau fluor counter inconclusive and Tau ThT inhib -6%.
For CCOCCCn1c(SCC(=O)Nc2ccc(OC)cc2)nc2ccccc2c1=O the results were G9a block 32µM*, FBPA coupling cs 3 and Sfp inh 50µM*.
CCOC(=O)c1cccc(NC(=O)Cn2c(=O)c3cccn3c3ccccc32)c1 was read as G9a block 1%[59 µM], Tau FP inhib 13µM*, Tau fluor counter inconclusive and Tau ThT inhib inconclusive.
Screening CN(Cc1ccc(Cl)s1)C(=O)CN1C(=O)N(C)C2(CCCCC2)C1=O returned G9a block 7%.
Cc1ccc(Nc2ncccc2C(N)=O)cc1 was read as G9a block -8%, FBPA coupling cs 0, Tau FP inhib 11%, Tau fluor counter inconclusive, Sfp inh -2% and Tau ThT inhib inconclusive.

Source: PubChem (National Center for Advancing Translational Sciences (NCATS))
